Results published in PubChem BioAssay (NCATS).
Records with an inconclusive call do not appear. Where a call stands in place of a potency, no number is given. Activity calls are given as the source filed them. Calls follow the shape of the dose curve; as a rule, active = well fitted inhibition curve with a large enough effect; inconclusive = small, poorly fitted or top-dose-only effect, or effect the other way; inactive = flat fitted curve, though single readings scatter. Bridge positions count the residues as written; N and C are the ends. Square brackets hold non-standard residues; d marks the D form. Peptide text beside a SMILES is read from it. hArg = N=C(N)NCCCC[C@H](N)C(=O)O; Mpa = O=C(O)CCS

These molecules were tested against ATP-dependent 6-phosphofructokinase (Trypanosoma brucei brucei) (UniProt O15648) (assay: qHTS Assay to Find Inhibitors of T. brucei phosphofructokinase: hit validation (AID 492961;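 also: luminescence reports ADP formed as PFK phosphorylates fructose-6-phosphate with ATP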)). Conditions: T. brucei PFK, ADP-Glo luminescence; series mostly up to 51.4 µM.
ATP-dependent 6-phosphofructokinase (Trypanosoma brucei brucei), sequence (O15648 whole entry, looked up): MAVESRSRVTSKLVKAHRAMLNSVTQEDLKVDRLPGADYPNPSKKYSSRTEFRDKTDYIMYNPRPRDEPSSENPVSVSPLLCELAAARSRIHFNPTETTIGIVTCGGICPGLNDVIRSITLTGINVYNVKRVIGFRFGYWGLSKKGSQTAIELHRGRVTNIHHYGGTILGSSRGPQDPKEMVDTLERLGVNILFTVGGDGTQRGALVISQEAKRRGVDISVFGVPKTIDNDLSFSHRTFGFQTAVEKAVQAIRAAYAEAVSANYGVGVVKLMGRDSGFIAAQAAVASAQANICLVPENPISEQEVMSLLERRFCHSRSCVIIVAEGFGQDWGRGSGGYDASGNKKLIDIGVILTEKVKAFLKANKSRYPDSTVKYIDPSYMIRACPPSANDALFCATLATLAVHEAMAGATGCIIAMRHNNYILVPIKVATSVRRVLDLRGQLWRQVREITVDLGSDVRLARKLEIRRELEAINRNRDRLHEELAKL
Method in brief: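 PFK 1.25 nM, F6P 0.5 mM, ATP 0.1 mM, MgCl2 5 mM, 0.1 M TEA pH 8.0, Tween20 0.01%, BSA 0.1%; 45 min RT. ADP-Glo two-step detection, luminescence. qHTS titration; curve fitting with curve-class categorization.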

Q: For `CC(C)C(Br)C(=O)NC(N)=O` (stereo not drawn), which Potency is on record?
A: The Potency was “inactive”.

Q: For `C[C@]12Cc3nonc3C[C@@H]1CC[C@@H]1[C@@H]2CC[C@@]2(C)[C@H]1CC[C@]2(C)O`, which Potency is on record?
A: The Potency was “inactive”.

Q: Which Potency does the source give for `Cc1c(Cl)c(=O)oc2cc(OP(=O)(OCCCl)OCCCl)ccc12` here?
A: The Potency was “inactive”.

Q: With `c1cc2c(c(N3CCNCC3)c1)OCCO2` as the molecule, how does the Potency read?
A: The Potency was “inactive”.

Q: With `CC(C)(O)C(Cl)(Cl)Cl` as the molecule, how does the Potency read?
A: The Potency was “inactive”.

Q: With `CCOC(=O)NC(O)C(Cl)(Cl)Cl` (stereo not drawn) as the molecule, how does the Potency read?
A: The Potency was “inactive”.

Q: Which Potency does the source give for `CC[C@]1(O)CC[C@H]2[C@@H]3CCC4=CCCC[C@@H]4[C@H]3CC[C@@]21C` here?
A: Its Potency is “inactive”.

Q: With `NC(=O)[C@@H]1CSSCCC(=O)N[C@@H](CCCCN=C(N)N)C(=O)NCC(=O)N[C@@H](CC(=O)O)C(=O)N[C@@H](Cc2c[nH]c3ccccc23)C(=O)N2CCC[C@H]2C(=O)N1` ([Mpa][hArg]GDWPC-NH2; disulfide 1-7) as the molecule, how does the Potency read?
A: Its Potency is “inactive”.

Q: With `CC(Cc1ccccc1)NCc1ccccc1Cl` (stereo not drawn) as the molecule, how does the Potency read?
A: The Potency was “inactive”.

Q: How did the Potency turn out when `CN1C[C@@H](NS(=O)(=O)N(C)C)C[C@@H]2c3cccc4c3c(cn4C)C[C@H]21` was run?
A: Its Potency is “inactive”.

Q: For `CCC1(c2ccccc2)CCC(=O)NC1=O` (stereo not drawn), which Potency is on record?
A: The Potency was “inactive”.

Q: Which Potency does the source give for `CCNc1nc(Cl)nc(NCC)n1` here?
A: The Potency was “inactive”.

Q: Which Potency does the source give for `CNC(=O)NC(O)C(Cl)(Cl)Cl` (stereo not drawn) here?
A: Its Potency is “inactive”.

Q: `COc1ccc(CN2CCNCC2)c(OC)c1OC` was tested. Which Potency did it give?
A: Its Potency is “inactive”.

Q: `C[C@H]1C(=O)O[C@@H]2CCN3CC=C(COC(=O)[C@](C)(O)[C@]1(C)O)[C@H]23` was tested. Which Potency did it give?
A: The Potency was “inactive”.

Q: With `C[N+]1(CCC(C(N)=O)(c2ccccc2)c2ccccc2)CCCCC1` as the molecule, how does the Potency read?
A: Its Potency is “inactive”.

Q: How did the Potency turn out when `Cc1ccc(N=CN(C)C=Nc2ccc(C)cc2C)c(C)c1` was run?
A: The Potency was “inactive”.

Q: `CCCCCCCCCCCC[N+](C)(C)CCOc1ccccc1` was tested. Which Potency did it give?
A: The Potency was “inactive”.
